In PubChem BioAssay AID463195 (Sanford-Burnham Center for Chemical Genomics, 2010) one finds inhibition data, which are given here for 26 compounds.

Out of some 330,000 compounds screened, about 4,600 (1.4%) were called active. The sample holds actives, similar compounds and a random draw of the others, so the mix is not that of the screen.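 The calls were made as follows: active = inhibition of 40% or more at the single tested concentration; inactive = the rest.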

This assay is described as follows: growth inhibitors of isogenic TIM10 control yeast, primary screen, counter-screen for tim10-1 yeast inhibitor project, luminescence, uHTS (AID 463195).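 Also: wild-type TIM10 isogenic control strain grown at permissive 25 °C; 0% = DMSO yeast wells and 100% = minimal medium wells without yeast.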 The conditions noted are these: S. cerevisiae TIM10 strain growth, BacTiter-Glo luminescence, 24 h; at 10 µM; stronger effect = higher value.
Regarding `Cn1c(Nc2ccccc2)cc(=O)n(C)c1=O`, the inhibition is 0.045% (inactive).

With `COc1ccc(/C(N)=N/OC(=O)Cc2ccccc2)cc1`, the inhibition was 21.6% (inactive).

Regarding `O=C(CN1CCSCC1)N/N=C/c1ccc(F)cc1F`, the inhibition was -5.91% (inactive).

Take `Cc1csc(CN(C)C(=O)CC2C(=O)NCCN2CC(C)(C)C)n1` (stereo unspecified): the inhibition is -12.9% (inactive).

On to `CCOC(=O)/C(C#N)=C\c1c(C)cc(C)c(COC(C)=O)c1C`, for which the inhibition is 19% (inactive).

Turning to `Cc1ccc(Nc2nc(Cl)c(C=O)s2)cc1`, the inhibition was 41.1% (active).

Regarding `COC(=O)Cc1ccc(NC(=S)NCc2ccc(Cl)cc2)cc1`, the inhibition is 28% (inactive).

On to `CS(=O)(=O)N(CC(=O)N1CCOCC1)c1ccc2c3c(cccc13)CC2`, for which the inhibition is 8.14% (inactive).

Take `O=C(Cn1nnc2ccccc2c1=O)NCc1ccc(Cl)cc1`: the inhibition was -13.1% (inactive).

Take `O=C(O)Cc1csc(NC(=O)CSc2nnnn2-c2ccc(O)cc2)n1`: the inhibition is -3.77% (inactive).

Turning to `C#CCOCCOCCOCCNc1nc(N2CCN(C(=O)[C@H](CCC(=O)O)n3cc(C(N)CO)nn3)CC2)nc(N2CCN(C(=O)[C@H](CCCCN)n3cc(C(N)CC(C)C)nn3)CC2)n1` (stereo partly specified), the inhibition is -1.57% (inactive).

On to `Clc1cccc(-c2nc(NCC3CCCO3)c3ccccc3n2)c1` (stereo unspecified), for which the inhibition is 26.8% (inactive).

Regarding `CC[C@]12c3[nH]c4cc(CCC(=O)N(C)C)ccc4c3CCN1C(=O)[C@@H](CC(=O)NCc1ccco1)C[C@@H]2C(=O)N1CCN(C(=O)c2ccco2)CC1`, the inhibition is 12.2% (inactive).

Turning to `N#CCC(=O)N/N=C/c1cn(Cc2ccc3ccccc3c2)c2ccccc12`, the inhibition was -20.2% (inactive).

For `Cc1cccc(N=Nc2c(O)[nH]c3ccc(F)cc23)c1`, the inhibition was 45% (active).

As for `COc1nc(Oc2ccc(=O)n(C)n2)nc(N(C)C)n1`, the inhibition was -5.67% (inactive).

`Cc1nn(C(=O)c2ccoc2C)c(N)c1-c1ccccc1`: the inhibition was -12.3% (inactive).

Turning to `CCCCN(C(=O)/C=C/c1ccco1)c1c(N)n(CC(C)C)c(=O)[nH]c1=O`, the inhibition is -1.39% (inactive).

Consider `C=CCO/N=C(\C)c1c(O)c(C)c(-c2ccccc2)n(-c2ccccc2)c1=O`, for which the inhibition is 30.7% (inactive).

On to `O=c1[nH]cnc2c1c(-c1ccccc1)cn2-c1ccc(F)cc1`, for which the inhibition was 42.6% (active).

For `Cc1ccccc1S(=O)(=O)Cc1ccc(C(=O)NCCN2CCCCC2C)o1` (stereo unspecified), the inhibition is -4.28% (inactive).

Take `O=C(Nc1cccc(-c2nc3ncccc3o2)c1)c1ccco1`: the inhibition was 12.8% (inactive).

On to `CCOC(=O)C(=Cc1ccccc1OC)C(=O)OCC`, for which the inhibition is 49% (active).

With `CCOC(=O)c1ccc(N2C(=O)CC(N3CCN(C(=O)c4ccccc4)CC3)C2=O)cc1` (stereo unspecified), the inhibition was 1.01% (inactive).

In the case of `O=C1Oc2ccccc2C(=O)/C1=C/c1ccccc1O`, the inhibition was 61.4% (active).

Take `COc1ccc(S(=O)(=O)N(CC(=O)N/N=C/c2ccc(C(=O)O)cc2)Cc2ccccc2)cc1OC`: the inhibition was -21.2% (inactive).
